# Screening results as filed in PubChem BioAssay.
# PNC assembly inh – High Content Assay for Compounds that inhibit the Assembly of the Perinucleolar Compartment; PC3M PTB-GFP, PNC prevalence imaging, 16 h; active compounds read low; activity change (PNC), negative = inhibition, % at 10 µM; 140,000 compounds, 3.1% hits;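 active = readout at or below -70, meaning at least 70% loss of cells showing the perinucleolar compartment, a nuclear body marking cancer cells; inconclusive = readout between -30 and a set limit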;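 note: plate controls were DMSO wells for no effect and camptothecin positive control wells for full effect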
#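 PC3M cells stably expressing PTB-GFP, 750–1000 cells/well, treated 16 h at 37 °C with compound (23 nl of library stock), in duplicate. After paraformaldehyde fixation and Hoechst stain, imaged at 20x; PNC prevalence scored by image analysis.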
# aGal spleen mod – qHTS Assay for Inhibitors and Activators of Human alpha-Galactosidase From Spleen Homogenate. Alpha-galactosidase A (Homo sapiens), P06280. human spleen homogenate, 4MU-alpha-Gal fluorescence, 40 min. Potency, µM (titrated, usually from 80 µM), for inactives: top-dose activity change, negative = inhibition, actives largely listed as inhibitors. 240,000 compounds, 0.008% hits;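 note: potency is the fitted concentration of half-maximal effect; 0% = enzyme with vehicle and -100% = no enzyme basal signal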
#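 Human spleen homogenate (1 ug) was the enzyme source, with 4-methylumbelliferyl-alpha-D-galactopyranoside (1 mM final) in pH 5.0 citrate buffer with 0.01% Tween-20. Compounds were titrated; after 40 min at 37C, NaOH/glycine stop, 4-MU fluorescence read; AC50 from Hill fits.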
# ALDH1A1 inh – qHTS Assay for Inhibitors of Aldehyde Dehydrogenase 1 (ALDH1A1). Aldehyde dehydrogenase 1A1 (Homo sapiens), P00352. Purified ALDH1A1, NADH fluorescence, propionaldehyde substrate. Potency, µM (series often up to 75.3 µM), for the others: at the highest dose activity, negative = inhibition, actives largely listed as inhibitors. AID 1030, 2008. 220,000 compounds, 7.3% hits; active = well fitted inhibition curve with a large enough effect, not every such curve was filed as active; inconclusive = small, poorly fitted or top-dose-only effect, or another doubt; inactive = no such curve, though single readings can be large or run the other way;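 note: potency is the fitted concentration of half-maximal effect; plate controls were no enzyme wells and a reference inhibitor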
# GLA inh pH 4.5 – qHTS Assay for Inhibitors of Human alpha-Galactosidase at pH 4.5; activity change, negative = inhibition, % at 105 µM; 230,000 tested, under 10 active; purified enzyme, 4-MU-alpha-Gal fluorescence, pH 4.5; Alpha-galactosidase A (Homo sapiens), P06280;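 note: 0% = full activity with enzyme and -100% = basal without enzyme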
# HPGD inh – qHTS Assay for Inhibitors of HPGD (15-Hydroxyprostaglandin Dehydrogenase) | 15-hydroxyprostaglandin dehydrogenase [NAD(+)] (Homo sapiens), P15428 | purified HPGD, NADH fluorescence kinetic, PGE2 substrate | Potency, µM, for the others: at the highest dose activity change, negative = inhibition, actives largely listed as inhibitors | 150,000 compounds, 4.3% hits | AID 894, 2007; active = well fitted inhibition curve with a large enough effect, not every such curve was filed as active; inconclusive = small, poorly fitted or top-dose-only effect, or another doubt; inactive = no such curve, though single readings can be large or run the other way; note: potency is the fitted concentration of half-maximal effect
#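 20 nM HPGD preincubated 15 min at room temperature with compound in 50 mM Tris-HCl pH 8, 0.01% Tween 20. Started with 1 mM NAD+ and 30 uM prostaglandin E2; NADH fluorescence (360/450 nm) read 5 times over 30-s intervals, last minus first.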
# ALOX12 inhib – qHTS Assay for Inhibitors of 12-hLO (12-human lipoxygenase); Polyunsaturated fatty acid lipoxygenase ALOX12 (Homo sapiens), P18054; purified 12-hLO, xylenol orange hydroperoxide absorbance; Potency, µM (doses to about 57.1 µM), without a hit: at the top dose activity change, negative = inhibition, most hits filed as inhibitors; 150,000 compounds, 0.12% hits; note: potency is the fitted concentration of half-maximal effect; nearly all actives have a fitted effect of over 55% in size
# Target sequence (P18054 whole entry, looked up): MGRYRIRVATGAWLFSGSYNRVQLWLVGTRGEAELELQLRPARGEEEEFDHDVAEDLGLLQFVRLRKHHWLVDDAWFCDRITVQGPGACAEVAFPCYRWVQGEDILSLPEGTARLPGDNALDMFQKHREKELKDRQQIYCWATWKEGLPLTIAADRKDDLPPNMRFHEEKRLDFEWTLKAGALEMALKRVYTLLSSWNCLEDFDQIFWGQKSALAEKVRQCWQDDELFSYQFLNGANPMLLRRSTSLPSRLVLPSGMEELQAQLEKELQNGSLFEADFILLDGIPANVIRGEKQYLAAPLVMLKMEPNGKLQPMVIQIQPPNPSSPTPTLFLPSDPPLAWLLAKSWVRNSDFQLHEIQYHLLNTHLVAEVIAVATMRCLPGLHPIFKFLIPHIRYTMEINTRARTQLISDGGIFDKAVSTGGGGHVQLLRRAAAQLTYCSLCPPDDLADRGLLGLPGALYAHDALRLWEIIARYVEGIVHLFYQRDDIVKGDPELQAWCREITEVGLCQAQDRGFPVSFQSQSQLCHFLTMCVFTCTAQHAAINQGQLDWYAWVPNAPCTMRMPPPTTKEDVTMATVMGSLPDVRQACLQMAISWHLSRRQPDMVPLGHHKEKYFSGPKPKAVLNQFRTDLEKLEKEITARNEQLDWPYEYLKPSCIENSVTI
#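 Purified human 12hLO (150 nM), preincubated 15 min with compound, then 40 uM arachidonic acid for 30 min, room temperature, Hepes pH 7.0 with 0.01% Triton X-100. Hydroperoxide detected by ferrous iron/xylenol orange; 573/405 nm absorbance ratio gives reaction progress.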
# * hit, by the source's call; ? = inconclusive; · = no result shown; [ ] = remark or other dose. Sampled rows, rich in hits. Any-hit rate of the full collection: about 10%. Unless noted, calls come from the whole dose curve; as a rule, active = well fitted curve in the direction sought with a large enough effect; inconclusive = small, poorly fitted or top-dose-only effect, or another doubt; inactive = no such curve, though single readings can be large; an effect the other way counts as inactive or inconclusive. Unless noted, % is set by controls: 0 for no effect and ±100 for the full control effect.
SMILES,PNC assembly inh,aGal spleen mod,ALDH1A1 inh,GLA inh pH 4.5,HPGD inh,ALOX12 inhib
CCN1C(=O)/C(=C/C=C2/CCCN2C)OC1=S,·,-5%,2.8µM*,-19,·,·
CCCn1c(C)cc(-c2csc(N)n2)c1C,-2,-8%,11µM*,4,-25%,-14%
O=C(CCSc1nc(-c2ccco2)cc(C(F)(F)F)n1)NCC1CCCO1 (centres undefined),36,6%,-15%,-1,?,0%
COc1ccccc1NS(=O)(=O)c1cc(NC(=O)c2[nH]c(C)c(C(C)=O)c2C)ccc1N1CCOCC1,·,1%,·,-9,·,·
Cc1ccc(C(=O)NC(=S)Nn2cnnc2)cc1,-20,1%,20µM*,6,?,0%
Brc1ccc(NC2=Nc3ccccc3CC2)cc1,47,-1%,-5%,4,?,-2%
Cc1ccc(NC(=S)NNC(=O)C2CC2c2ccc(C)cc2)cc1 (centres undefined),-100*,3%,?,-14,-18%,-14%
COCC(=O)N1CCC2(CCN(Cc3nccs3)CC2)CC1,·,-10%,9%,·,-7%,-1%
Cc1nc(NC(=O)CSc2nc3cccnc3n2C2CCCCC2)sc1C,-125*,-5%,-3%,2,-12%,0%
COC(=O)c1ccc(NC(=O)c2snnc2-c2ccccc2)cc1,·,2%,-8%,-5,·,·
CCCCCCCCCCCCCCCCCC(=O)O[C@H](CC(=O)O)C[N+](C)(C)C,·,·,·,·,·,-3%
COC(=O)CNC(=O)C(=O)OC,·,1%,2%,·,·,·
Cn1c(=S)ccc2ccccc21,·,3%,25µM*,0,·,·
COc1cccc(CNC(=O)CCC2CCCN(C(=O)Cc3ccccc3F)C2)c1 (centres undefined),·,-13%,11µM*,-1,·,·
O=C(O)[C@H]1C(=CCO)O[C@H]2CC(=O)N12,·,-4%,?,11,-20%,3%
COc1cccc(C(=O)Nc2cccc(-c3nnc(-c4ccco4)o3)c2)c1,-2,9%,?,2,20µM*,0%
COc1cc(/C=C2\SC(=S)N(CC(=O)Nc3ccccn3)C2=O)cc(OC)c1OC,-6,-1%,?,4,-13%,-2%
O=C(NCc1ccco1)c1cccnc1-c1nc2ccccc2s1,-11,4%,8.9µM*,10,16µM*,-16%
Cc1noc(C)c1C(=O)N1CCC2(CCN(Cc3ccccc3)CC2)CC1,·,-3%,6%,·,-6%,0%
COc1ccccc1OCC(=O)Nc1oc(-c2ccccc2)c(-c2ccccc2)c1C#N,32,-2%,-9%,-9,-18%,-5%
COc1cccc(C(=O)Nc2ccc(C(=O)O)cc2)c1,19,?,-13%,-5,·,1%
O=C(O)c1ccccc1N/N=C/c1cc(Br)cc(Br)c1O,·,9%,·,6,·,·
CC1=C(CC/C(C)=N/NC(N)=S)C(C)(C)CCC1,?,-5%,28µM*,12,-19%,-6%
COc1cccc(/C=N/NC(=O)c2cc3cc([N+](=O)[O-])ccc3s2)c1O,?,-7%,19%,-14,28µM*,-3%
CN(C)c1nc(N)nc(CSc2n[nH]c(-c3ccccc3)n2)n1,-29,6%,9%,-1,4µM*,-2%
SMILES,PNC assembly inh,aGal spleen mod,ALDH1A1 inh,GLA inh pH 4.5,HPGD inh,ALOX12 inhib
CCCCNC(=O)C1CCN(S(=O)(=O)c2c(C)noc2/C=C\c2ccc(OC)cc2)CC1,32,-12%,7%,8,27%,5%
CCNC(=S)Nc1scc(-c2ccccc2)c1C(=O)OCC,2,-1%,28µM*,-25,-26%,?
COC(=O)c1ccc(OC(C)C(=O)c2ccc(C)cc2)cc1 (centres undefined),25,5%,-4%,-5,-13%,-1%
Clc1ccc(-n2cnnn2)cc1,-6,3%,10%,3,-1%,-2%
C=C/C1=C/Cc2ccccc2C(C[N+](=O)[O-])C(C(=O)OC)(C(=O)OC)C1 (centres undefined),·,21%[17.5 µM],-8%[13.5 µM],·,·,·
COc1ccc(CNc2ccc(Br)cc2)cc1,·,1%,8%,0,·,·
O=C(Cc1csc(N2CCOCC2)n1)N/N=C/c1ccc(O)c(O)c1O,·,-13%,7.5µM*,-5,·,·
CCOC(=O)c1nn(-c2ccc(F)cc2)c(=O)c2c(N)scc12,·,2%,15%,9,·,·
O=C(N/N=C/c1ccc(N2CCOCC2)s1)c1ccc(NS(=O)(=O)c2cccs2)cc1,·,-4%,16µM*,-20,·,·
COc1cc(OC)c2c(-c3ccccc3)cc(=O)oc2c1,·,8%,14µM*,·,·,·
O=C1c2ccccc2C(=O)N1CSc1nnc2c3ccccc3n(CCc3ccccc3)c2n1,-20,-1%,18µM*,-2,-11%,5%
Cc1sc(NC(=O)C2CCCO2)c(C#N)c1C (centres undefined),-92*,1%,25µM*,4,-27%,8%
N=C(N)SCCSC(=N)N,·,·,10%[13.5 µM],·,-12%,-4%[11.4 µM]
OC[C@@H]1O[C@@H](O)[C@H](O)[C@H](O)[C@@H]1O,·,-1%,·,·,·,·
CN1CCC2(CC1)CCN(C(=O)c1cccc(F)c1)CC2,·,-5%,9%,·,-10%,3%
CCOC(=O)C1(CC2CC2)CCN(C(=O)c2ocnc2C)CC1,·,-1%,1%,3,·,·
Nc1cc(=O)[nH]c(SCC(=O)Nc2cccc(Cl)c2)n1,25,1%,-2%,0,-5%,6%
COC(=O)c1nn(-c2ccc(OC)cc2)c(=O)cc1NN,·,-4%,-10%,1,·,·
N#C/C(=N\Nc1ccccc1Cl)C(=O)c1ccccc1,26,7%,-67%,-6,28µM*,2%
Cc1ccc(S(=O)(=O)N(C)C)cc1NC(=O)CCc1ccccc1,·,1%,4.5µM*,-14,·,·
Cc1ccc(Nc2ccc(C(=O)N3CCCC3)cn2)c(C)c1,-12,-3%,-2%,-9,2.2µM*,-7%
O=C(O)Cc1cc(Cl)ccc1O,·,·,5%[13.5 µM],·,-7%,-6%[11.4 µM]
CC(=O)c1cnc2ncnn2c1C,-113*,1%,7%,10,-4%,-3%
C/C(=N/Nc1ncc(C(F)(F)F)cc1Cl)c1ccncc1,·,1%,40µM*,2,·,·
COc1ccc(-c2n[nH]c(=S)n2N)c(OC)c1,·,2%,25µM*,7,·,·
O=C(NCC1CCCO1)C1CC(c2ccccc2Cl)=NO1 (centres undefined),-23,7%,10%,5,20µM*,8%
